INHIBITION data for 107 molecules are collected here from ChEMBL document CHEMBL4513216, “Probing the Open Global Health Chemical Diversity Library for Multistage-Active Starting Points for Next-Generation Antimalarials” (ACS Infect Dis, 2020).

Among all 68,000 compounds or so, about 2,700 (4%) showed an effect of 50% or more. For the sample, strong results were picked, then their nearest neighbours and some compounds at random.

This experiment relates to Plasmodium berghei. Put plainly: Screen against P. berghei liver stage (PbLuc), transformed with Luciferase, at 2uM. The class given is functional, HepG2. The note with it: tested at 2 uM.
As for `Cc1c(C(=O)N2CCC(C(O)c3ccc(Cl)cc3)CC2)cnn1C` (configuration not stated), the INHIBITION turned out to be 10.22%. As for `Cc1cc(C(=O)N2C[C@@H]3COC[C@]3(CN(C)C)C2)c(C)o1`, the INHIBITION is recorded as 39.57%. As for `COc1cccc(C(=O)Nc2ccc(OCCC(N)=O)cc2)c1OC`, the figure is -20.19%. Regarding `Cc1noc(C)c1CNC(=O)N1CCN(CC2CC2)CC1`, the INHIBITION is -20.36%. Under `CNCC[C@H]1CC(C)(C)Oc2ccc(C)cc21` stands -7.01%. As for `NC(=O)Cn1c(SCc2noc(-c3ccsc3)n2)nnc1C1CC1`, the figure is -2.44%. As for `CCN1CCN(c2ncc3c(=O)n(Cc4ccco4)ccc3n2)CC1`, the figure is -20.72%; as for `Cc1nc(CN2CCCn3c(nc(Cn4cncn4)cc3=O)C2)cs1`, 37.6%; as for `CCN(Cc1c(F)cccc1F)Cn1nc(C)c2c(C)onc2c1=O`, 62.13%. As for `CN(CCCN1CCCC1)[C@@H]1c2ccccc2C2(CCNCC2)[C@H]1O`, the INHIBITION is listed as 9.18%. `COC(=O)[C@H]1C[C@@H](O)CCN1S(=O)(=O)c1cc(C)c(Cl)cc1C`: the INHIBITION is recorded as 26.51%. Take `COc1ccc(C(=O)NC(CC(=O)O)c2cccs2)c(OC)c1` (configuration not stated): the INHIBITION was 7.01%. As for `CCOCC(=O)N1CCC2(CC1)COC(COCc1ccccn1)C2` (configuration not stated), the figure is 18.05%. For the molecule `CC1(CO)COC(Cc2ccc(Cl)cc2)=N1` (configuration not stated), the INHIBITION was -6.98%.

Consider `Cc1cccc(-c2ccc(C(=O)NCC3CCCOC3)c(=O)[nH]2)c1` (configuration not stated), for which the INHIBITION is listed as -9.49%. Under `CCC1(C(=O)O)CCCN(C(=O)c2ccc(O)c(Cl)c2)C1` (configuration not stated) stands -2.86%; under `CC(=O)c1cc(CC(=O)NCc2cccc(F)c2F)cs1`, 36.26%; under `O=C(O)[C@]12CCCN(Cc3ccsc3)C[C@H]1CN(c1ncccn1)C2`, 53.55%. Under `O=C(Nc1ccccc1-c1ccccc1)N1C[C@@H]2CNC[C@]2(C(=O)O)C1` stands 14.54%; under `CCCC(=O)N1CCC(C(=O)NCCN2CCC(C)CC2)CC1`, 20.43%; under `Cc1cccc(COc2ccc(C(C)N)cc2)c1` (configuration not stated), 54.49%.

As to `OCCNc1nc(Nc2ccccc2)c2nccnc2n1`, the INHIBITION worked out at 4.64%.

For the molecule `CN(C)C(=O)[C@@H]1C[C@@H]2CCN(Cc3nccs3)C[C@@H]2O1`, the INHIBITION turned out to be -31.39%. As to `CCc1noc(CN(CC)C(=O)CC2C(=O)NCCN2CC=C(C)C)n1` (configuration not stated), the INHIBITION was 3.66%. Under `CCOc1ncccc1C(=O)N1CCCC(n2nc(C)cc2C)C1` (configuration not stated) stands 58.29%. Under `CCOc1ccc(CNC(=O)c2cnc(OC)nc2)cc1` stands 58.98%. Under `Cc1cc(NCCNc2ccc(C#N)cn2)nc(C)n1` stands 21.81%. With `COC(=O)N1CC2(CCNCC2)c2cc(Cl)ccc21`, the INHIBITION is recorded as 22.71%. Under `O=C(NCC1CCS(=O)(=O)C1)c1ccco1` (configuration not stated) stands 69.48%. In the case of `O=C(O)c1c(-c2ccoc2)ncc2c1CCN(C1CCOC1)C2` (configuration not stated), the INHIBITION was determined as 55.52%. Under `Cc1ccccc1C(C)NC(=O)Cc1c(C)nc2cc(=O)[nH]n2c1C` (configuration not stated) stands -18.39%.

Turning to `CCOc1ccc(Cl)c(C(=O)NCCC(=O)Nc2ccncc2)n1`, the INHIBITION is 39.54%. For the molecule `CC(NCc1ccccc1Br)c1ccc2[nH]c(=O)[nH]c2c1` (configuration not stated), the INHIBITION came to 20.28%. As for `COCCNC(=O)Nc1ccc(-c2nc(C(C)C)no2)cc1`, the INHIBITION is recorded as 58.53%. As for `OC1(Cn2ccc3ncccc32)CCN(Cc2ccccn2)CC1`, the figure is 7.86%; as for `NC(=O)c1ccc(CN2CCCC(N3CCCCCC3)C2)cc1` (configuration not stated), 9.8%; as for `Cc1ccc2nc(CN3CCN(C4CCCC4)C(=O)C3)cc(O)c2c1`, -87.32%. As for `CC(C)(O)CN1CCN(C(=O)c2ccn(-c3cccc(F)c3)n2)CC1`, the figure is 65.76%; as for `CC(C)c1ncc2c(n1)CN(Cc1nc(Cc3ccccc3)no1)CC2`, 6.12%; as for `CC(C)NC(=O)c1ccc(NC(=O)NC(C)c2ccccn2)cc1` (configuration not stated), 2.26%.

With `CC(C)CN1CCOC[C@H](Oc2ccc(S(C)(=O)=O)cc2)C1`, the INHIBITION was determined as -36.65%. As for `COc1ccccc1CNC(C)c1ccc(-n2ccnc2)cc1` (configuration not stated), the figure is 18.85%. Take `Cc1nnc2n1CCN(Cc1c(Cl)ccc3cccnc13)C2`: the INHIBITION was 5.28%. Under `COCc1noc(CCNC(=O)c2ccc(C3CCCO3)s2)n1` (configuration not stated) stands -31.23%; under `CC[C@@H](CO)NC(=O)c1coc(COc2ccc(OC)cc2)n1`, 53.26%; under `COc1cccc(-c2ncc(CN3C[C@H]4CC[C@@H](C3)N(C)C4=O)s2)c1`, 38.87%.

In the case of `CNC(=O)CS(=O)(=O)C1CCN(S(=O)(=O)c2ccccc2Cl)CC1`, the INHIBITION was found to be 68.69%. As for `Cc1cc(=O)[nH]c(NCCNC(=O)c2ccccc2N2CCCC2)n1`, the figure is 41.14%. Consider `O=C([C@@H]1CCCO1)N1CCOCC2(CCN(Cc3cccnc3)C2)C1` (some centres not stated), for which the INHIBITION is listed as -31.3%.

In the case of `COc1ccc(SC(C)C(=O)N2CCC(NC(=O)C3CC3)CC2)cc1` (configuration not stated), the INHIBITION was determined as 61.74%. As for `CN1CCN(CC2(O)CCN(C(=O)CCc3ccccc3F)C2)CC1` (configuration not stated), the figure is -20.27%; as for `CCc1cc(NCC(O)CN2CCCCC2)n2ncnc2n1` (configuration not stated), 16.01%. For `CCNc1cc2c(nn1)CCN(C(=O)c1ccc3c(c1)OCO3)C2`, the INHIBITION is -17.37%. Under `FC(F)(F)c1[nH]nc2c1CN(Cc1ccccc1)CC2` stands 57.77%. As for `FC1(F)CCN(Cc2cccnc2)CC12CCN(c1ccccn1)C2` (configuration not stated), the figure is 3.35%; as for `Cc1cc2c(N3CCC(N(C)Cc4cnn(C)c4)CC3)ncnc2s1`, 10.13%; as for `CS(=O)(=O)NC1CCN(Cc2ccc(OCc3ccccn3)cc2)CC1`, -15.64%. Regarding `c1ccc(C2CCCN(Cc3cc4n(n3)CCNC4)CC2)cc1` (configuration not stated), the INHIBITION turned out to be 9.57%. Under `CN(Cc1ccccc1F)Cc1cc2c(cc1Br)OCCO2` stands 12.68%; under `CCC[C@@H]1CN(Cc2c[nH]nc2-c2ccc(OC)cc2)C[C@H]1NC(C)=O`, 42.4%; under `CCn1c(C2CCCN(Cc3ccnc4ccccc34)C2)nn(C)c1=O` (configuration not stated), 17.48%. As for `CCc1ccc(S(=O)(=O)Nc2cn(C)cc(Br)c2=O)cc1`, the figure is 11.28%; as for `CN1[C@@H](C(=O)NCC2CC2)C[C@H]2CN(Cc3ccsc3)C[C@H]21`, 1.29%; as for `CN1CCO[C@@H]2CN(C(=O)NCc3ccccc3)CC[C@@H]2C1`, 69.86%. As for `CCN1CCCC(O)(CNCc2ccc3c(c2)OCO3)C1` (configuration not stated), the figure is 35.84%.

`Cc1ccc(C(O)CNC(=O)Nc2cc(C)nn2C)cc1` (configuration not stated): the INHIBITION came to -15.64%. Under `CCCc1nnc(NC(=O)N2CCCC(NC(C)=O)C2)s1` (configuration not stated) stands 52.08%; under `Cc1ccc(CN2CCC(n3cc(CN4CCC(O)CC4)nn3)CC2)s1`, 35.7%. Under `CCOc1ccccc1C(CC(=O)Nc1ncc(C)s1)NC(C)=O` (configuration not stated) stands -32.89%. As for `O=C(c1cncc(NCC2COc3ccccc3C2)n1)N1CCCCC1` (configuration not stated), the figure is 31.05%. As for `CCN(C)C[C@@H]1CN(C(=O)c2cc(C(F)(F)F)n[nH]2)C[C@@H]1CO`, the INHIBITION came out at 51.9%. Under `Cc1nn(C)c(C)c1NC(=O)Nc1cccnc1N1CCCC1` stands 15.28%.

`Cc1nc(N(C)C)ncc1C(=O)NCCc1csc(-c2ccncc2)n1`: the INHIBITION was found to be 40.05%. As for `CN(C)c1cc2c(nn1)CCN(C(=O)C1Cc3ccccc3S1)C2` (configuration not stated), the figure is 65.77%; as for `CCC1CN(CCC(=O)N(C)C)CCN1CCOC` (configuration not stated), -7.41%; as for `c1cnc(N2CCN(CCn3ccnc3-c3ccncc3)CC2)nc1`, 36.79%. Under `O=C(C1CCOCC1)N1C[C@@H]2CC[C@H]1CN(C1Cc3ccccc3C1)C2` stands 27.33%; under `OCC1(O)CCN(Cc2noc(-c3ccccc3)n2)CC1`, 26.3%.

Consider `NC(=O)C1CN(C(=O)Nc2ccc(SC(F)(F)F)cc2)CCO1` (configuration not stated), for which the INHIBITION was -31.17%. Under `Cn1c(-c2cc3n(n2)CCCN(CC(=O)O)C3)nc2ccccc21` stands -15.71%; under `COCCC1(CNC(=O)NCC2CCCS2)CCCC1` (configuration not stated), 55.39%. Under `CCn1c(Cn2cncn2)nnc1C1CCN(C2CCOCC2)CC1` stands 50.32%; under `CCc1cnc(C)nc1NCCN1CCCCCC1`, 7.08%.

For `CC(C)NC(=O)C1CCc2nnc(CNC(=O)c3cccnc3)n21` (configuration not stated), the INHIBITION is given as 37.62%. As for `COCC(=O)NCC1(COc2cccnc2)C[C@@H](O)[C@@H](O)C1` (some centres not stated), the figure is -40.44%. Regarding `CC(Nc1ccc2c(c1)CCC2)c1nc(C2CC2)no1` (configuration not stated), the INHIBITION is 6.47%. As for `O=C(NCc1cc(N2CCOCC2)ncn1)c1cccc(CO)n1`, the figure is -15.77%; as for `COc1ccc(Cl)cc1-n1nc(C2CCCC2)nc1Cn1cnnn1`, 31.51%; as for `Cn1cc(C(=O)O)c(-c2ccc(F)cc2F)n1`, 31.51%. Under `CC(C)N1[C@H](CN2CCCC2)C[C@@H]2CN(Cc3ccoc3)CC[C@@H]21` stands 1.92%. As for `CS(=O)(=O)N[C@@H]1CCN(Cc2nccs2)[C@H]1Cc1ccncc1`, the figure is -11.68%; as for `N#CCC(=O)NCc1nnc2n1CCN(Cc1ccco1)C2`, -4.53%; as for `COC(=O)[C@@H]1Cc2ncn(C(C)C)c2CN1S(=O)(=O)Cc1ccccc1`, 39.18%. `COc1cccn(Cc2nnc(-c3cccnc3)o2)c1=O`: the INHIBITION is given as -16.19%.

Consider `COCCN1C[C@@H]2CC[C@H]1CN(Cc1nc3ccccc3n1C)C2`, for which the INHIBITION was 20.14%. Under `Cc1nc2c(c(NCC3Cc4ccccc4CN3C)n1)CCNCC2` (configuration not stated) stands 43.44%; under `O=C(Cc1c[nH]c2ccccc12)N1CCC(Nc2cccnn2)CC1`, -32.2%; under `CN(C(=O)c1cn(C)cn1)[C@@H]1CCC[C@@H](Oc2ccccc2)[C@@H]1O`, 32.81%. Under `Cc1cc(NCCCC(F)(F)F)n2nc(C)cc2n1` stands -2.24%. In the case of `CCOCc1cncc2c1CCN(S(=O)(=O)c1ccccc1)C2`, the INHIBITION was found to be -18.7%. Under `Cc1ccc(CN2CCOC(C)(c3cnn(C)c3)C2)cc1` (configuration not stated) stands 21%; under `NS(=O)(=O)N1CCc2ccc(NC(=O)CC(F)(F)F)cc21`, 6.91%. As for `O=S(=O)(c1ccccc1)N1C[C@@H]2COC[C@]2(CN2CCOCC2)C1`, the figure is 29.19%; as for `CC(C)CNc1nccc(-c2cnc3sc(Cl)cn3c2=O)n1`, -24.85%. As for `Cc1cc(CC(=O)NCC(O)c2ccc(OC(F)F)cc2)n[nH]1` (configuration not stated), the figure is 17.94%; as for `O=C(Cn1nc(C(F)(F)F)c(Br)c1C1CC1)N1CCOCC1`, 6.33%. Take `O=S(=O)(NCCCn1cncn1)c1ccc2c(c1)OCCCO2`: the INHIBITION amounted to -56.09%.
